{"source": "PubChem BioAssay AID1445", "about": "(SRMLSC, 2008)", "note": "Hit rate of the full screen: of about 220,000 compounds, about 910 (0.41%) were called active. The entries come from a sample that favours actives as a whole. Potency and affinity values are given separately. Values without a mark were called inactive.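 How the source made its calls: active means primary inhibition above the hit cutoff, then over 50% inhibition at one or more dose response concentrations (cut at about 23% in these data, passing the limit was not always enough); inconclusive means conflicting primary data, or primary hits not chosen for dose response; inactive means low primary inhibition, or under 50% at every dose.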"}
{"target": "Aminopeptidase N (Plasmodium falciparum (isolate 3D7)) (UniProt O96935)", "sequence (O96935 whole entry, looked up)": "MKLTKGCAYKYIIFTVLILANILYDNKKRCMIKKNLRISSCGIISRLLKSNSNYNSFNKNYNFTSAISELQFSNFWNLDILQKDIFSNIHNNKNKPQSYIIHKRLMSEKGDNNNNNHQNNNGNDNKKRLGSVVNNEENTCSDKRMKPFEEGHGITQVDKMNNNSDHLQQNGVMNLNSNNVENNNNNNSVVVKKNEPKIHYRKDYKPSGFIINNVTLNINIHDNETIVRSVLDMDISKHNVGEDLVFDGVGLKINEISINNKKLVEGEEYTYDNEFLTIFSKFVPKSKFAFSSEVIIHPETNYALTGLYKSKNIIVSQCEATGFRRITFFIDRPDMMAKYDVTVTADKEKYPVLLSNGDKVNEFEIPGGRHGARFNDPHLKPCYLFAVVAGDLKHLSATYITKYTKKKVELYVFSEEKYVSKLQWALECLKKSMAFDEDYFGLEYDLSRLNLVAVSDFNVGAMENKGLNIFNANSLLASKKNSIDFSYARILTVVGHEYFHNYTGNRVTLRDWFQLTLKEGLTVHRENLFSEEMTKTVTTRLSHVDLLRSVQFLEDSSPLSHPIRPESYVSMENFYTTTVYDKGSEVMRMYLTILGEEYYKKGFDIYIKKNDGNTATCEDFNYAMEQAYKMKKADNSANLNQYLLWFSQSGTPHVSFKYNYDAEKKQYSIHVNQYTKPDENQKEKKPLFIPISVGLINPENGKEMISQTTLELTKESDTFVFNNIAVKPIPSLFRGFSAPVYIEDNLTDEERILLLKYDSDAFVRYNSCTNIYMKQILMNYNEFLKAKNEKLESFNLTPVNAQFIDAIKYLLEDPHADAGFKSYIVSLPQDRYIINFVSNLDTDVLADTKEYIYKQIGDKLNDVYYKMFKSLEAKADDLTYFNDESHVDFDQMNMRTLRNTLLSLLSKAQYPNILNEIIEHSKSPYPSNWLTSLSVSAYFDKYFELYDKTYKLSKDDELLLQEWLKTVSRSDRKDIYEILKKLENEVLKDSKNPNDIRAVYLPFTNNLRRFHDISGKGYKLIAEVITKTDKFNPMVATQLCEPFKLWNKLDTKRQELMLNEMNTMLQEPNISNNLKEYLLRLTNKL", "assay": "P. falciparum M1AAP inhibitors, biochemical, fluorogenic H-Leu-NHMec substrate, 1536-well (AID 1445);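 further: plate controls were DMSO full reaction for no effect and no enzyme background for full effect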", "conditions": "recombinant M1AAP, H-Leu-NHMec fluorogenic kinetic assay; at 30 µM, stronger effect = higher value unless noted"}
{"smiles": "Cc1ccc(-c2ccc(C3C(C#N)=C(N)Oc4n[nH]c(C)c43)o2)cc1", "note": "(stereo not drawn)", "inhibition": "12.9%"}
{"smiles": "CSc1ccc(-c2nnn(CC(=O)NCc3ccccc3)n2)cc1", "inhibition": "-1.85%"}
{"smiles": "c1ccc(C2=Nn3c(nnc3-c3ccco3)SC2)cc1", "inhibition": "7.07%"}
{"smiles": "O=c1c2cc(Cl)ccc2nc(-c2ccccc2)n1O", "inhibition": "3.06%"}
{"smiles": "Cc1[nH]nc2c1C(c1ccc(-c3ccccc3C#N)o1)C(C#N)=C(N)O2", "note": "(stereo not drawn)", "inhibition": "23.4% (active)"}
{"smiles": "Cc1noc(NS(=O)(=O)c2ccc(NC(=O)c3ccc(OC(C)C)cc3)cc2)c1C", "inhibition": "4.64%"}
{"smiles": "O=C(CSc1nnc(SCc2ccc(Cl)cc2)s1)N/N=C/c1ccccc1C(=O)O", "inhibition": "2.73%"}
{"smiles": "Cc1ccc(NC(=O)CN2C(=O)S/C(=C\\c3ccc(-c4cccc(C(=O)O)c4C)o3)C2=O)cc1C", "inhibition": "8.24%"}
{"smiles": "CN(Cc1cnccn1)Cc1c(C(=O)N2CCc3ccccc3C2)nc2ccc(Cl)cn12", "inhibition": "1.48%"}
{"smiles": "Cn1cc(/C=C2\\SC(=S)N(NC(=O)c3ccccc3)C2=O)c2ccccc21", "inhibition": "3.01%"}
{"smiles": "CC(C)(C)NC(=O)C(=O)NNC(=O)COc1ccccc1", "inhibition": "20.1%"}
{"smiles": "Cc1occc1C(=O)NCCCc1ccccc1", "inhibition": "0.03%"}
{"smiles": "COc1ccc(OC)c(S(=O)(=O)N2CCC(C(=O)NCc3ccccc3)CC2)c1", "inhibition": "57.9% (active)"}
{"smiles": "CCc1nnc(N/N=C/c2c(Cl)cccc2Cl)n1N", "inhibition": "1.62%"}
{"smiles": "COc1ccc(F)cc1S(=O)(=O)Nc1ccc(C)cc1", "inhibition": "-1.13%"}
{"smiles": "CCOc1ccc(CCNC(=O)C2CCCN(c3nn4c(=O)cc(C)nc4s3)C2)cc1", "note": "(stereo not drawn)", "inhibition": "1.13%"}
{"smiles": "COc1ccc(NC(=O)CN2C(=O)c3ccccc3Sc3ccc(C(=O)N4CCOCC4)cc32)c(OC)c1", "inhibition": "9.02%"}
{"smiles": "COC(=O)c1ccccc1NC(=O)Cn1cnc2ccc(S(=O)(=O)N3CCC(C)CC3)cc2c1=O", "inhibition": "20.3%"}
{"smiles": "O=[N+]([O-])c1cccc(S(=O)(=O)NCCc2cn3ccccc3n2)c1", "inhibition": "-0.31%"}
{"smiles": "COc1ccc2ccccc2c1/C=N/O", "inhibition": "6.62%"}
{"smiles": "COC(=O)c1cn(NC(=O)Cc2ccccc2OC)c(=O)c2ccccc12", "inhibition": "3.77%"}
{"smiles": "CCOc1cc(/C=C(/C#N)c2ccc(F)cc2)ccc1OCc1ccc(C(=O)O)o1", "inhibition": "17.8%"}
{"smiles": "CC(c1ccccc1)C1CC(=O)N(C2CCCCC2)C1=O", "note": "(stereo not drawn)", "inhibition": "-0.34%"}
{"smiles": "CCCN1C(=O)/C(=C/c2c(NCCCOC(C)C)nc3c(C)cccn3c2=O)SC1=S", "inhibition": "-6.67%"}
{"smiles": "O=C(c1ccc(COCC(F)(F)F)o1)N1CCCCCC1", "inhibition": "-0.95%"}
{"smiles": "CCC/C(O)=C1\\C(=O)CCCC1=NCCc1ccc(OCC)c(OCC)c1", "inhibition": "5.18%"}
{"smiles": "COCCN(C(=O)c1csnn1)C(C(=O)NC1CCCCC1)c1sccc1C", "note": "(stereo not drawn)", "inhibition": "21.1%"}
{"smiles": "Cc1ccc([N+](=O)[O-])cc1/C=N/Nc1nnnn1-c1ccccc1", "inhibition": "-4.44%"}
{"smiles": "O=C(NCCc1ccccc1)C1CCCN(C(=O)NC2CCCCC2)C1", "note": "(stereo not drawn)", "inhibition": "28.2% (active)"}
{"smiles": "Nc1ccc(C(=O)OCC(=O)c2cccc([N+](=O)[O-])c2)cc1", "inhibition": "-2.36%"}
{"smiles": "O=C(N=Nc1c(O)[nH]c2ccccc12)c1cccc(S(=O)(=O)Nc2ccccc2Cl)c1", "inhibition": "13.3%"}
{"smiles": "CNNC(=O)C(=O)NNS(=O)(=O)c1ccccc1", "inhibition": "4.63%"}
{"smiles": "CCc1ccc2[nH]c(=O)c(CN(CCN(CC)CC)C(=O)NC3CCCCC3)cc2c1", "inhibition": "6.76%"}
{"smiles": "CCN(CC)c1ccc2c(C)c(CN3CCOCC3)c(=O)oc2c1", "inhibition": "7.04%"}
{"smiles": "O=C(NN1C(=O)/C(=C/C=C/c2ccco2)SC1=S)c1ccncc1", "inhibition": "17.5%"}
{"smiles": "O=C(O)CCN1C(=O)/C(=C/c2ccc(-c3nc4ccccc4s3)o2)SC1=S", "inhibition": "-3.38%"}
{"smiles": "COc1cc(/C=C2\\SC(=S)N(Nc3ccccc3)C2=O)cc(OC)c1OC", "inhibition": "0.45%"}
{"smiles": "Nc1nonc1-c1nc2ccccc2n1CC(=O)Nc1ccccc1", "inhibition": "2.57%"}
{"smiles": "Cn1c(SCC(=O)Nc2nccs2)nnc1C12CC3CC(CC(C3)C1)C2", "inhibition": "6.61%"}
{"smiles": "O=C1CC(c2ccccc2)Cc2nc3nc(C(F)(F)F)nn3cc21", "note": "(stereo not drawn)", "inhibition": "-1.32%"}
{"smiles": "Cc1cc(S(=O)(=O)Nc2cccc(Cl)c2)c(C)s1", "inhibition": "7.05%"}
{"smiles": "N#Cc1c(NC(=O)CCN2C(=O)c3ccccc3C2=O)oc(-c2ccccc2)c1-c1ccccc1", "inhibition": "5.82%"}
{"smiles": "O=C1c2oc3ccccc3c(=O)c2C(c2cccs2)N1CCCN1CCOCC1", "note": "(stereo not drawn)", "inhibition": "16.3%"}
{"smiles": "CCCCNC(=O)Cn1c(=O)oc2cc(S(=O)(=O)N3CC(C)CC(C)C3)ccc21", "note": "(stereo not drawn)", "inhibition": "2.08%"}
{"smiles": "CC(=O)C1=C(O)C(=O)N(C2CCCCC2)C1c1ccccc1", "note": "(stereo not drawn)", "inhibition": "10.2%"}
{"smiles": "C=CCN1C(=S)N[C@@H]2CS(=O)(=O)C[C@@H]21", "inhibition": "5.08%"}
{"smiles": "O=C(O)c1ccc(NS(=O)(=O)c2ccc3c(c2)OCCO3)cc1", "inhibition": "7.45%"}
{"smiles": "NS(=O)(=O)c1ccc(-c2ccc(/C=N/NC(=O)c3ccc([N+](=O)[O-])cc3)o2)cc1", "inhibition": "2.02%"}
{"smiles": "O=C(COc1cccc2cccnc12)Nc1ccccc1", "inhibition": "-0.06%"}
{"smiles": "Cn1c(Cn2nnc(-c3ccccc3)n2)nnc1SCc1ccccc1Cl", "inhibition": "0.85%"}
{"smiles": "CCC1CCc2[nH]nc(C(=O)O)c2C1", "note": "(stereo not drawn)", "inhibition": "7.24%"}
{"smiles": "CSc1ccccc1NC(=O)CN(C)CC(=O)NCc1ccccc1", "inhibition": "-1.28%"}
{"smiles": "O=C(Cn1nnc2ccccc2c1=O)N[C@@H](Cc1ccccc1)C(=O)O", "inhibition": "2.79%"}
{"smiles": "O=C(Cc1cccs1)Nc1nnc(-c2ccc(F)cc2)s1", "inhibition": "-2.11%"}
{"smiles": "CC1=NN(c2ccccc2)C(=O)C1C(=O)c1ccccc1", "note": "(stereo not drawn)", "inhibition": "14.1%"}
{"smiles": "CCN1CCN(CCCNC(=O)c2cn(CCOC)c(=O)c3c2c2ccccc2n3C)CC1", "inhibition": "17.7%"}
{"smiles": "Cc1ccccc1OCC(=O)NNC(=O)Nc1ccccc1", "inhibition": "11.5%"}
{"smiles": "S=c1[nH]c(-c2ccccc2)cn1/N=C/c1cccnc1", "inhibition": "1.39%"}
